The target in experiment [1] is RAC-alpha serine/threonine-protein kinase (Homo sapiens) (UniProt P31749). The following applies: at 0.1 µM.
For experiment [2] the target is unchanged. As to conditions: at 1 µM.
In experiment [3] the target is RAC-beta serine/threonine-protein kinase (Homo sapiens) (UniProt P31751). As to conditions: at 0.1 µM.
The target is the same in experiment [4]. As to conditions: at 1 µM.
In experiment [5] the target is RAC-gamma serine/threonine-protein kinase (Homo sapiens) (UniProt Q9Y243). The following applies: at 0.1 µM.
The target is the same in experiment [6]. The following applies: at 1 µM.
Experiment [7] concerns the target G protein-coupled receptor kinase 6 (Homo sapiens) (UniProt P43250). As to conditions: at 0.1 µM.
Experiment [8] shares this target. The following applies: at 1 µM.
Experiment [9] deals with T1, Rhodopsin kinase GRK7 (Homo sapiens) (UniProt Q8WTQ7).
T1 sequence (whole entry): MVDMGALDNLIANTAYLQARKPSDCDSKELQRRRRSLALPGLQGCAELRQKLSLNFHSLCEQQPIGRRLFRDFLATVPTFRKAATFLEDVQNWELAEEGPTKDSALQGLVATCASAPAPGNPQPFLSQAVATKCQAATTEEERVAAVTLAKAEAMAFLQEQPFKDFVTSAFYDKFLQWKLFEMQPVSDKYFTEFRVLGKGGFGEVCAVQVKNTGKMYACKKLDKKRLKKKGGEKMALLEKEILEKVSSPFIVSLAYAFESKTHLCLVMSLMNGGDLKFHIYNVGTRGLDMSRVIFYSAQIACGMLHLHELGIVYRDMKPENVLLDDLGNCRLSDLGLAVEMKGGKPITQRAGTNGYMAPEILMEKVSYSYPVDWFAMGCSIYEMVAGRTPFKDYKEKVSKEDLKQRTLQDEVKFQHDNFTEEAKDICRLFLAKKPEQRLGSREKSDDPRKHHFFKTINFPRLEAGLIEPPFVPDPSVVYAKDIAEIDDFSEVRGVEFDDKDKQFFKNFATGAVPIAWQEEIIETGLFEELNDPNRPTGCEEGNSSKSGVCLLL
As to conditions: at 0.1 µM.

The target of experiment [10] is T1, Rhodopsin kinase GRK7 (Homo sapiens). As to conditions: at 1 µM.

SMILES strings stand for the structures.

Sequence of RAC-gamma serine/threonine-protein kinase (Homo sapiens) (Q9Y243 whole entry): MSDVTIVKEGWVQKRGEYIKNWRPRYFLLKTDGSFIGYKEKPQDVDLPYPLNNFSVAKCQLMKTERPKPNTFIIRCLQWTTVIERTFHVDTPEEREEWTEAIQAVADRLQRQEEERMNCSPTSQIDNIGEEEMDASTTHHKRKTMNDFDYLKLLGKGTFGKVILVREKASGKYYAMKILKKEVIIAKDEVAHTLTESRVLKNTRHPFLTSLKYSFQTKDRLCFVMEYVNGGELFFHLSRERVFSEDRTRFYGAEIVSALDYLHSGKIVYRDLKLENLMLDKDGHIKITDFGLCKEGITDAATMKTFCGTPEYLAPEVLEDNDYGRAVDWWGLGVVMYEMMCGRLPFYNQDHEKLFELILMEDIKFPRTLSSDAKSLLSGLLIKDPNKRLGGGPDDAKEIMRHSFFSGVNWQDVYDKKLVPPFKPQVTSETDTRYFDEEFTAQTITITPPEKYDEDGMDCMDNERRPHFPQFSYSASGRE
Sequence of G protein-coupled receptor kinase 6 (Homo sapiens) (P43250 whole entry, looked up): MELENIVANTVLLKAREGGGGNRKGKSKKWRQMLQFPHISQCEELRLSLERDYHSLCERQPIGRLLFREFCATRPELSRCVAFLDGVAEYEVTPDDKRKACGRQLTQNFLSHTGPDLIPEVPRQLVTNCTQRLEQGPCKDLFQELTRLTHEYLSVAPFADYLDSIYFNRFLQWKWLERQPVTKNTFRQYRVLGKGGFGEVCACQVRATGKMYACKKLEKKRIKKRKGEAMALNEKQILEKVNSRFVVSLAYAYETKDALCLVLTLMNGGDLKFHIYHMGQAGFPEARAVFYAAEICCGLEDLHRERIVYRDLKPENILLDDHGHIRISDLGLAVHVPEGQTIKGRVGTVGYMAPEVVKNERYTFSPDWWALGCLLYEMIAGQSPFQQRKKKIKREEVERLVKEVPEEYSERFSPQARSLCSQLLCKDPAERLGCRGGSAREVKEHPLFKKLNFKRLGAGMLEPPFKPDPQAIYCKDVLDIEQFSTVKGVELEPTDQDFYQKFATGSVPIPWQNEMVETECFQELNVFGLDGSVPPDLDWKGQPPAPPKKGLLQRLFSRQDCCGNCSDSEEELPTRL
Sequence of RAC-beta serine/threonine-protein kinase (Homo sapiens) (P31751 whole entry): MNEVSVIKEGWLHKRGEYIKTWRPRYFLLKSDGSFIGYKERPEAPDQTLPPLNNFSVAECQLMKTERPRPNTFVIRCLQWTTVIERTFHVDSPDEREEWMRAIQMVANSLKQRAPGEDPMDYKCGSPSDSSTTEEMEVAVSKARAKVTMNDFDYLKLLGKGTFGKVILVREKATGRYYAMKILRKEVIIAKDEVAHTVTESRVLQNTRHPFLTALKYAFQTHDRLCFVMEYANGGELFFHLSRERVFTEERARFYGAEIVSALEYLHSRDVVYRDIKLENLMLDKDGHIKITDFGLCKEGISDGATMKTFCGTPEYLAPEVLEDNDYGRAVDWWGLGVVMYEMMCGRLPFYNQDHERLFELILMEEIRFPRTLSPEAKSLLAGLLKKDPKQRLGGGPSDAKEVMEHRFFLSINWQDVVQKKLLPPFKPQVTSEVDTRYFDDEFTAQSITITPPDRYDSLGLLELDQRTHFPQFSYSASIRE
Sequence of RAC-alpha serine/threonine-protein kinase (Homo sapiens) (P31749 whole entry): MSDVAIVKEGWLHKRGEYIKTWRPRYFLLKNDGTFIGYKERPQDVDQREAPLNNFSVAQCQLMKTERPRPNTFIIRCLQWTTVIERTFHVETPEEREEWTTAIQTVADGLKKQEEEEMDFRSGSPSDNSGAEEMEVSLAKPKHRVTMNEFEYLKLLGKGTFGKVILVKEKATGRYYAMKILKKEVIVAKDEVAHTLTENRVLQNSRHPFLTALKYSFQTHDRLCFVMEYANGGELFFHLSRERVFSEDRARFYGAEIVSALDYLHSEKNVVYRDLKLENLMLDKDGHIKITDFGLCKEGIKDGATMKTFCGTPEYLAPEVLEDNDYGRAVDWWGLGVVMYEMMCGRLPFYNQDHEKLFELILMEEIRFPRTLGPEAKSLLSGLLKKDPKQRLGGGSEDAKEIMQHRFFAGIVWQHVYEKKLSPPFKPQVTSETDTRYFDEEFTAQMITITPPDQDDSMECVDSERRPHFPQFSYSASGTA

One may read the inhibition as the drop in the measured response relative to a control, in per cent. Regarding `CCCN1CCCC(c2ccc(Nc3nc(Nc4cc(F)ccc4C(N)=O)c4cc[nH]c4n3)c(OC)c2)C1` (stereo not given), the inhibition in experiment [1] stood at 0.39%; in experiment [2] it was 0.27%; in experiment [3], 1.85%; in experiment [4], 1.92%; in experiment [5], 0.52%; in experiment [6], 2.18%. Further, the inhibition in experiment [7] turned out to be 5.66%; in experiment [8], 25.3%; in experiment [9], 3.88%; in experiment [10], 16.6%.
For `c1ccc(Cc2nc3ccc(Nc4ncnc5ccccc45)cc3[nH]2)cc1`, the inhibition in experiment [1] was found to be 0.62%; in experiment [2] it was 0.65%; in [3], 1.38%; in experiment [4], 1.4%; in experiment [5], 1.19%; in experiment [6] it was 0.88%. For the same compound, the inhibition was 3.39% in experiment [7], 3.05% in experiment [8], 0.46% in [9] and -1.96% in experiment [10].
With `CC(C)c1ccc2c(c1)NC(=O)/C2=N/Nc1ccc(S(N)(=O)=O)cc1`, the inhibition in [1] was -0.05%; in [2], -0.49%; in experiment [3] it was -0.37%; in experiment [4], 0.73%; in [5], -0.27%; in experiment [6], 4.41%. For the same compound, the inhibition in experiment [7] was -0.59%; in [8], -0.78%; in experiment [9], 2.96%; in [10] it was -0.57%.
On to `CS(=O)(=O)Nc1cccc(-c2ccc3c(NC(=O)C4CC4)n[nH]c3c2)c1`, for which the inhibition in [1] is 0.47%; in experiment [2] it was -0.39%; in experiment [3], 0.26%; in experiment [4], 0.15%; in experiment [5], 0.35%; in experiment [6], -2.8%. For the same compound, the inhibition in experiment [7] was 1.58%; in experiment [8] it was -0.72%; in [9], 0.25%; in experiment [10], 2.21%.
On to `CN(C)c1cc2c(Nc3ccc4c(cnn4Cc4ccccc4)c3)ncnc2cn1`, for which the inhibition turned out to be 0.51% in experiment [1]; 0.62% in experiment [2]; 2.07% in experiment [3]; 1.16% in experiment [4]; 0.46% in experiment [5]; 1.23% in [6]. Also, the inhibition in [7] was 3.25%; in experiment [8] it was 3.36%; in [9], 2.54%; in experiment [10] it was 3.15%.
Regarding `COc1cc2ncnc(Nc3ccc4c(cnn4Cc4ccccc4)c3)c2cc1OC`, the inhibition in experiment [1] was -0.49%; in experiment [2], 0.77%; in experiment [3], 0.99%; in [4] it was 1%; in [5], 0.08%; in [6], 2.09%. Besides, the inhibition was -0.46% in [7], 2.17% in experiment [8], 9.43% in experiment [9] and 2.89% in experiment [10].
With `COc1cccc(-n2nc(C)c3c(N/N=C(\C)c4ccncc4)ncnc32)c1`, the inhibition in experiment [1] was -0.15%; in experiment [2] it was -0.16%; in experiment [3] it was -0.34%; in [4], 0.3%; in experiment [5] it was -0.78%; in [6], 3.59%. Also, the inhibition came to 0.75% in experiment [7], 1.13% in experiment [8], 3.79% in experiment [9] and 0.01% in experiment [10].
For `CCOc1nccc2c1nc(-c1nonc1N)n2CC`, the inhibition in experiment [1] was determined as 0.82%; in [2] it was 1.86%; in experiment [3], 1.97%; in [4], 1.44%; in experiment [5], 0.46%; in [6] it was 1.25%. For the same compound, the inhibition in experiment [7] was determined as 4.85%; in [8] it was 18.1%; in experiment [9], 3.99%; in [10] it was 8.26%.
Consider `NS(=O)(=O)c1cccc(Nc2cc(-c3ccc(F)cc3)n[nH]2)c1`, for which the inhibition in experiment [1] came out at 1.57%; in experiment [2], 2.41%; in experiment [3], 3.5%; in experiment [4], 2.66%; in experiment [5] it was 2.29%; in experiment [6], 3.03%. Moreover, the inhibition stood at 4.03% in [7], 8.09% in experiment [8], 2.68% in experiment [9] and 5.14% in experiment [10].
Consider `NS(=O)(=O)c1ccc(-c2cc3ccncc3cc2OCc2ccccc2)cc1`, for which the inhibition was found to be 0.08% in experiment [1]; 0.83% in experiment [2]; 1.46% in experiment [3]; 1.66% in experiment [4]; 0.51% in [5]; 2.2% in experiment [6]. The inhibition in experiment [7] turned out to be 2.02%; in experiment [8] it was 8.2%; in experiment [9] it was 1.52%; in [10], 6.27%.
`COC(=O)c1ccc2c(c1)C(=Cc1cc(Br)c(O)c(Br)c1)C(=O)N2`: the inhibition was 0.91% in experiment [1]; 0.66% in experiment [2]; 0.67% in experiment [3]; 1.05% in [4]; 1.09% in experiment [5]; 2.88% in [6]. For the same compound, the inhibition in experiment [7] is 7.82%; in experiment [8], 43.5%; in [9], 12.8%; in [10] it was 28.4%.
With `COc1ccc(-c2nn3ncccc3c2-c2ccnc(Nc3cccc(C(F)(F)F)c3)n2)cc1`, the inhibition in experiment [1] stood at 0.68%; in [2] it was 0.72%; in experiment [3], 1.23%; in [4], 1.84%; in experiment [5], 0.37%; in experiment [6], 1.95%. The inhibition in [7] is 3.32%; in [8], 2.16%; in experiment [9], 5.25%; in experiment [10] it was 1.87%.
On to `CN1CCN(C(=O)c2ccc(NC(=O)Nc3ccc(N(C)c4ccnc(Nc5ccc(CS(C)(=O)=O)cc5)n4)cc3)cc2)CC1`, for which the inhibition is 0.3% in experiment [1]; -0.86% in experiment [2]; -0.33% in [3]; 1.06% in experiment [4]; 0.49% in [5]; 1.64% in [6]. The inhibition in experiment [7] is 2.2%; in experiment [8] it was 1.86%; in experiment [9] it was 4.4%; in experiment [10], 0.44%.
For `CCn1c(-c2nonc2N)nc2c(C#CC(C)(C)O)nc(OCCNC)cc21`, the inhibition in experiment [1] was determined as 20.8%; in [2] it was 67.4%; in experiment [3], 33.1%; in [4], 75.3%; in experiment [5], 23.1%; in experiment [6] it was 68.2%. Besides, the inhibition in experiment [7] came out at 4.94%; in experiment [8], 3.62%; in experiment [9], 9.11%; in experiment [10], 2.53%.
Take `Oc1cccc(-c2nc(-c3ccccc3)[nH]c2-c2ccncc2)c1`: the inhibition in experiment [1] was -0.1%; in experiment [2], 1.39%; in experiment [3] it was 2.18%; in [4] it was 2.47%; in experiment [5], 0.82%; in [6], 3.85%. For the same compound, the inhibition was 6.53% in experiment [7], 4.9% in experiment [8], 1.3% in experiment [9] and -0.71% in experiment [10].
Take `NS(=O)(=O)c1ccc(N/N=C2\C(=O)Nc3ccc(Cl)cc32)cc1`: the inhibition in [1] is 1.17%; in experiment [2], 1.19%; in experiment [3] it was 3.01%; in experiment [4], 2.43%; in [5], 1.79%; in experiment [6] it was 1.82%. The inhibition worked out at 4.41% in experiment [7], 8.19% in [8], 2.49% in [9] and 2.98% in experiment [10].
Consider `CN(C)CCCn1c(-c2nonc2N)nc2cnccc21`, for which the inhibition in [1] is 0.01%; in experiment [2], 1.38%; in [3], 1.85%; in experiment [4], 3.82%; in [5], 0.92%; in [6], 1.84%. In addition, the inhibition in [7] amounted to 3.78%; in experiment [8] it was 3.55%; in [9], 2.61%; in experiment [10] it was 5.07%.

The record behind these values is ChEMBL document CHEMBL1961873, “Compounds: GSK PKIS; Assays: Nanosyn kinase panel” (2012).
